Calls of active or inactive are those of the source.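 How the source made its calls, unless noted: active means inhibition at or above 50% at 10 µM; inactive means inhibition below 50%.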
Legend:
[1] = inhibitors of TNFa-induced NFkB p65 translocation, primary screen, imaging, HUVEC, MLSMR starter and 10KST1 sets (AID 438;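 active means inhibition above 20% together with a positive visual image hit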;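 further: compound added about 3h40 before a 20 min TNFalpha stimulation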;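 on inhibition: signal is the nuclear over cytoplasmic p65 intensity ratio per well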); settings: HUVEC TNFa-induced p65 nuclear translocation; cell count: measured here: nuclei count (cytotoxicity indicator), at 2.08 µM; inhibition: at 2 µM, stronger effect = higher value, 0% TNFa-plus-vehicle, 100% no-TNFa wells
[2] = reduction of polyQ htt aggregates in cells – imaging, exon1htt(103Q)mCFP cells, high-content imaging, primary screen (AID 483;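 active means visual image review flags a hit and inhibition of aggregation exceeds 20%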;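 further: compound exposure lasted 3 days before fixation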;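 on nuclei count: percent of the per-plate median nuclei count of sample wells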); settings: exon1htt(103Q)mCFP cell line, aggregate imaging, at 2 µM; inhibition of aggregation: stronger effect = higher value; nuclei count: measured here: cell count, toxicity
[3] = endothelial E-selectin expression blockers – imaging, HUVEC, immunofluorescence, MLSMR starter and 10KST1 sets, primary screen (AID 487;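 active means visually confirmed hit in the image check and inhibition above 20%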;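 on inhibition: signal is fraction of cell area covered by stained E-selectin grains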;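 on nuclei count: 100% = median nuclei count of all wells on the same plate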); settings: HUVEC TNFalpha-induced E-selectin immunofluorescence imaging, at 2 µM; inhibition: stronger effect = higher value; nuclei count: measured here: cell number, toxicity
[4] = target: Voltage-gated potassium channel subunit beta-2 (Rattus norvegicus) (UniProt P62483); experiment: inhibitors of rat Kvbeta2 reductase activity – biochemical, NADPH fluorescence, primary screen (AID 622;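 active means fluorescence slope higher than the sample average by over 3 SD, cut at about -0.22 in these data, passing the limit was not always enough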;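 further: slope of raw intensity against log time taken from 70 to 1610 s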); settings: recombinant KvBeta, 4-cyanobenzaldehyde reduction, at 10 µM, stronger effect = higher value
Chain of Voltage-gated potassium channel subunit beta-2 (Rattus norvegicus) (P62483 whole entry, looked up): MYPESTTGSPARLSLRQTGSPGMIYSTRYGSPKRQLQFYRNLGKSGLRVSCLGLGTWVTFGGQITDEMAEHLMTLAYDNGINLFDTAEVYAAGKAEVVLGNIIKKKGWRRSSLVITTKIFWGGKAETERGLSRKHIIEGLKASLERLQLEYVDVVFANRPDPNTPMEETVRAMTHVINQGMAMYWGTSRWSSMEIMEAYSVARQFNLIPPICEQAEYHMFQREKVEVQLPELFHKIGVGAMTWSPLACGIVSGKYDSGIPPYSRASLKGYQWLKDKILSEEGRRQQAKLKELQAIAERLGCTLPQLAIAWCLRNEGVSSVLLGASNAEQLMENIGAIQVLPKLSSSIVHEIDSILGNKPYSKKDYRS

[5] = target: Voltage-gated potassium channel subunit beta-2 (Rattus norvegicus) (UniProt P62483); experiment: enhancers of rat Kvbeta2 NADPH turnover – biochemical, NADPH fluorescence, primary screen (AID 623;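 active means NADPH fluorescence slope more negative than the mean of all samples by about 3 SD, 99.7% confidence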;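 further: fluorescence intensity change per second fitted from 20 to 320 s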); settings: Recombinant KvBeta, NADPH fluorescence decrease slope, 10 min; at 10 µM; stronger effect = lower value
[6] = target: Alpha-2C adrenergic receptor (Homo sapiens) (UniProt P18825); experiment: compounds altering alpha2C-coupled GIRK flux – cell-based, HEK293 alpha2C/GIRK1/2, thallium flux, primary screen (AID 624;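 active means fluorescence slope after compound addition differing from the mean of all screened samples at 99.7% confidence, in either direction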;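 further: slope of fluorescence ratio to pre-addition baseline per second over 15 to 24 s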); settings: thallium flux BTC fluorescence, at 10 µM, actives lie on both sides
Chain of Alpha-2C adrenergic receptor (Homo sapiens) (P18825 whole entry, looked up): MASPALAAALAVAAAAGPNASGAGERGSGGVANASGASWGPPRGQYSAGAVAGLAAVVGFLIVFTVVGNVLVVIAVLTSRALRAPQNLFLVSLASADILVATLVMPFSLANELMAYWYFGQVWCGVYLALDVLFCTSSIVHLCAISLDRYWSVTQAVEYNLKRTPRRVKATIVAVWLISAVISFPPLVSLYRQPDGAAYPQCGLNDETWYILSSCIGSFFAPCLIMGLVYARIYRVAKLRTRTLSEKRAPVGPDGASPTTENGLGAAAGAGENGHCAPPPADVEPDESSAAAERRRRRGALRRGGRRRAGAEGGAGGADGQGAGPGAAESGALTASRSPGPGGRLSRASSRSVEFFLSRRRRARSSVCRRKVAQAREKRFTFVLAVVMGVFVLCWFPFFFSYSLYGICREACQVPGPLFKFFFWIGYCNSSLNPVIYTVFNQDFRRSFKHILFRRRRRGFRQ

[7] = blockers of RIG-like receptor reporter activation – cell-based, Sendai virus stimulus, luciferase, 10K MLSCN set, TLR/RLR signaling modifier project, primary screen (AID 602276); settings: HEK293 RL24 IRF3 luciferase reporter, at 10 µM, stronger effect = higher value;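 further: firefly luciferase from ISG56 promoter only with Renilla not read in this screen; 0% = Sendai virus plus DMSO and 100% = medium plus DMSO without virus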
[8] = TLR3 IRF3 reporter activation blockers – cell-based, poly I:C stimulus, luciferase, 10K MLSCN set, primary screen (AID 602277;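 active means inhibition of the reporter signal at or above 50%; inactive means inhibition below 50%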); settings: HEK293-TLR3 RL24 IRF3 luciferase reporter, at 10 µM, stronger effect = higher value

SMILES | cell count [1] | inhibition [1] | inhibition of aggregation [2] | nuclei count [2] | inhibition [3] | nuclei count [3] | fluorescence slope [4] | NADPH fluorescence slope [5] | slope [6] | inhibition [7] | inhibition [8]
CC1Cc2ccccc2N1Cc1cc(=O)n2ccsc2n1 (stereo not drawn) | 453 | -5.7% (inactive) | -2.2% (inactive) | 96.8% | -157% (inactive) | 121% | -0.581 (inactive) | -2e-05 (inactive) | 0.00674 (inactive) | 1.61% (inactive) | 20.7% (inactive)
Cn1c(=O)c2c(nc(SCCCC#N)n2Cc2c(F)cccc2Cl)n(C)c1=O | 868 | 0.6% (inactive) | 9.8% (inactive) | 82.3% | -6.8% (inactive) | 108% | -0.589 (inactive) | -6.6e-06 (inactive) | 0.00598 (inactive) | -9.31% (inactive) | 7.45% (inactive)
Cc1c(NC(=O)C(C)Oc2ncnc3ccccc23)c(=O)n(-c2ccccc2)n1C (stereo not drawn) | 547 | -1.7% (inactive) | -8.5% (inactive) | 78% | -5.8% (inactive) | 111% | -0.506 (inactive) | -5e-05 (inactive) | 0.00757 (inactive) | -7.59% (inactive) | 19.3% (inactive)
Cc1ccc(OC(=O)CCC(=O)OCCCC(F)(F)C(F)(F)F)cc1 | 403 | -3% (inactive) | 4.9% (inactive) | 103% | 4.5% (inactive) | 92.5% | -0.382 (inactive) | -5.9e-05 (inactive) | 0.00733 (inactive) | 3.53% (inactive) | 21.1% (inactive)
CCCNC(=O)C1=C(C)C(=O)OC12CCC(C)CC2 (stereo not drawn) | 666 | 1.6% (inactive) | -3.8% (inactive) | 115% | -28.8% (inactive) | 115% | -0.589 (inactive) | 1.9e-05 (inactive) | 0.00681 (inactive) | 3.82% (inactive) | 12% (inactive)
CCC(=O)N/C(N)=N/c1nc(C)c2cc(OC)ccc2n1 | 730 | 10.7% (inactive) | -24.4% (inactive) | 95.9% | 9.1% (inactive) | 92.1% | -0.378 (inactive) | -1.1e-05 (inactive) | 0.00511 (inactive) | -62.4% (inactive) | -122% (inactive)
CCCNC(=O)Nc1ccccc1C(=O)Nc1ccc(OC)cc1 | 351 | 8.1% (inactive) | -15.5% (inactive) | 104% | 25.8% (inactive) | 108% | -0.445 (inactive) | -1.6e-06 (inactive) | 0.00585 (inactive) | -1.84% (inactive) | 30.5% (inactive)
CCOc1ccccc1C(=O)NCC(=O)OCC(=O)N1C(C)CCCC1C (stereo not drawn) | 683 | -3.4% (inactive) | -9.7% (inactive) | 103% | 26.6% (inactive) | 112% | -0.615 (inactive) | 3e-05 (inactive) | 0.00593 (inactive) | 11.2% (inactive) | 17.1% (inactive)
COC(=O)c1ccc(C2C(C#N)=C(N)Oc3cc(C)n(C)c(=O)c32)cc1 (stereo not drawn) | 551 | -11.1% (inactive) | 0.4% (inactive) | 111% | -1.7% (inactive) | 111% | -0.499 (inactive) | -4.1e-05 (inactive) | 0.00425 (inactive) | 9.77% (inactive) | 6% (inactive)
O=C(Nc1cccc(Cl)c1)N1CCN(c2ncccn2)CC1 | 334 | 2% (inactive) | 21% (inactive) | 94.1% | 19.1% (inactive) | 84.8% | -0.53 (inactive) | 4.6e-05 (inactive) | 0.00446 (inactive) | -23.1% (inactive) | -47% (inactive)
CC(C)C(=O)Nc1ccc(-c2nc3cccnc3o2)cc1 | 413 | 6.7% (inactive) | 12.8% (inactive) | 109% | 23.3% (inactive) | 107% | -0.262 (inactive) | 4.8e-06 (inactive) | 0.0065 (inactive) | -33.7% (inactive) | -147% (inactive)
COCCn1c(=O)[nH]c2cc(C(=O)N3CCN(Cc4ccc5c(c4)OCO5)CC3)ccc2c1=O | 742 | -1.6% (inactive) | -2% (inactive) | 122% | -20.8% (inactive) | 115% | -0.643 (inactive) | -1.6e-05 (inactive) | 0.00392 (inactive) | 2.81% (inactive) | -1.78% (inactive)
Clc1c(CSc2nc3ccccc3o2)nc2sccn12 | 651 | 7.3% (inactive) | 7.5% (inactive) | 99.8% | -149% (inactive) | 89.3% | -0.507 (inactive) | -4.4e-05 (inactive) | 0.00562 (inactive) | -56.6% (inactive) | -207% (inactive)
O=C(NCc1nc2ccccc2[nH]1)c1ccco1 | 440 | 0.8% (inactive) | 1.3% (inactive) | 113% | -228% (inactive) | 140% | -0.38 (inactive) | -5.6e-05 (inactive) | 0.00592 (inactive) | -2.68% (inactive) | -21.9% (inactive)
O=C(O)Cn1cc(C(=O)c2ccco2)c2ccccc21 | 316 | 16.3% (inactive) | 3.6% (inactive) | 108% | 30.1% (inactive) | 104% | -0.487 (inactive) | -1.2e-05 (inactive) | 0.00668 (inactive) | 0.251% (inactive) | 8.5% (inactive)
COc1ccccc1NS(=O)(=O)c1ccc(OC)c(OC)c1 | 401 | 5.5% (inactive) | 0.8% (inactive) | 101% | 30.1% (inactive) | 96% | -0.484 (inactive) | -4.4e-05 (inactive) | 0.00597 (inactive) | 1.27% (inactive) | 24.3% (inactive)
CC1(C)CC(=O)C=C(NCCN2CCN(C(=O)Nc3ccccc3)CC2)C1 | 730 | -5.8% (inactive) | 0% (inactive) | 99.6% | -2.1% (inactive) | 109% | -0.412 (inactive) | -4.4e-05 (inactive) | 0.0067 (inactive) | -1.55% (inactive) | -0.835% (inactive)
O=C(Cn1c(NCCO)nc2ccccc21)c1ccccc1 | 513 | 4.9% (inactive) | 18.2% (inactive) | 106% | -58.5% (inactive) | 115% | -0.58 (inactive) | -1.8e-05 (inactive) | 0.00599 (inactive) | 9.81% (inactive) | 29.4% (inactive)
COCCCNC(=O)CC1Oc2ccccc2NC1=O (stereo not drawn) | 762 | 0% (inactive) | 13.4% (inactive) | 87.3% | -48.7% (inactive) | 112% | -0.54 (inactive) | -5.2e-05 (inactive) | 0.00685 (inactive) | 14.8% (inactive) | 33.9% (inactive)
O=C(Nc1ccc2c(c1)OCCO2)NC1CCCCC1 | 379 | 0.5% (inactive) | 20.1% (inactive) | 58.3% | -33.5% (inactive) | 102% | -0.487 (inactive) | -1.2e-05 (inactive) | 0.00607 (inactive) | -28.7% (inactive) | -68.9% (inactive)
Cc1cccc(N(CC(=O)Nc2ccc(CC#N)cc2)S(C)(=O)=O)c1 | 487 | -15.7% (inactive) | -17.9% (inactive) | 106% | -87.9% (inactive) | 109% | -0.483 (inactive) | -2.6e-05 (inactive) | 0.00518 (inactive) | 16.7% (inactive) | 28.7% (inactive)
CC1=C(C(=O)N2CCOCC2)C(c2ccsc2)C2=C(CCCC2=O)N1 (stereo not drawn) | 326 | -25.2% (inactive) | 2.7% (inactive) | 99.6% | -11.7% (inactive) | 110% | -0.408 (inactive) | -4.5e-05 (inactive) | 0.00554 (inactive) | 19.4% (inactive) | 20.8% (inactive)
Cc1ccc(C)c2[nH]c(=O)c(CCNC(=O)c3ccc(S(=O)(=O)N(C)C)cc3)cc12 | 596 | 4.3% (inactive) | 15% (inactive) | 125% | -14% (inactive) | 116% | -0.557 (inactive) | -4e-05 (inactive) | 0.00528 (inactive) | 3.79% (inactive) | 22.8% (inactive)
CCCN(CCC)CCCNS(=O)(=O)c1ccc2c(c1)oc(=O)n2C | 377 | -2.4% (inactive) | 6.1% (inactive) | 102% | -61.9% (inactive) | 112% | -0.432 (inactive) | -9.3e-05 (inactive) | 0.00475 (inactive) | 16.6% (inactive) | 23% (inactive)
CCN(CCCNC(=O)C1CCCN(S(=O)(=O)c2cnc[nH]2)C1)c1ccccc1 (stereo not drawn) | 611 | 21.8% (inactive) | -4.7% (inactive) | 100% | -91.6% (inactive) | 142% | -0.507 (inactive) | -2.4e-05 (inactive) | 0.00623 (inactive) | 5.83% (inactive) | 7.07% (inactive)
CC1(C)Cc2c(sc3c2c(=N)n(Cc2ccco2)c(=O)n3Cc2ccccc2)CO1 | 790 | -10.7% (inactive) | 12% (inactive) | 101% | -27.8% (inactive) | 112% | -0.587 (inactive) | 2.3e-06 (inactive) | 0.0065 (inactive) | 13.1% (inactive) | 23.7% (inactive)
O=C(CCN1C(=O)c2ccccc2C1=O)Nc1ccc(F)cc1 | 442 | 4.9% (inactive) | -0.3% (inactive) | 117% | 14.4% (inactive) | 109% | -0.375 (inactive) | 4.4e-06 (inactive) | 0.00394 (inactive) | 9.91% (inactive) | 13.8% (inactive)
Cc1cc(NC(=O)CSc2nccn2-c2ccc(Cl)cc2)no1 | 505 | 4.2% (inactive) | -6.1% (inactive) | 106% | -65.5% (inactive) | 120% | -0.554 (inactive) | -8.5e-06 (inactive) | 0.00588 (inactive) | -5.68% (inactive) | -15.6% (inactive)

— PubChem BioAssay
